# Tests used:
# Assay in all cases: DAPPL (digital affinity profiling via proximity ligation, sequencing); 10 mM Tris-HCl pH 7.5, 50 mM NaCl, 1 mM DTT, 4% glycerol, room temperature, 30 min; GST-TFs on glutathione beads, 16-mer random dsDNA library, 0.1% formaldehyde crosslink after washing; high values mean tight binding
# [1] = molecular target: T1, GABPA (Homo sapiens, UniProt Q06546 1-454); details: protein: recombinant; tags: N-terminal GST; dsDNA, one strand shown
# T1 sequence: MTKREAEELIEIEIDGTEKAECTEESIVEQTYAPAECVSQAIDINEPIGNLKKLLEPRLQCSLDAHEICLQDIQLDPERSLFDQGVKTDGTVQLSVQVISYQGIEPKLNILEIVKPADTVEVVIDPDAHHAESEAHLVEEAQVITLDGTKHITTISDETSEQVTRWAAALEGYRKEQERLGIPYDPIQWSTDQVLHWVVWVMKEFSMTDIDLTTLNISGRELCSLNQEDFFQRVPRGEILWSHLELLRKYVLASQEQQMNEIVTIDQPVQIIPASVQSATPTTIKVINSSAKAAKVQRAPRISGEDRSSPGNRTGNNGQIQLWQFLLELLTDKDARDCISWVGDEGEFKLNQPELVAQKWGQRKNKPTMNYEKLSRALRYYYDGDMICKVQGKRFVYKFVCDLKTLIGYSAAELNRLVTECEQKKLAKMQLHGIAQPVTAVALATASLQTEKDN
# Method in brief: (§1)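 In yeast, human transcription factors were expressed with a GST fusion, then pulled down on glutathione beads and given DNA barcodes. Pooled with a tag-only sample, they were exposed to 200 nmole of a 16-mer random double-stranded DNA library (Tris/NaCl/DTT/glycerol buffer, room temperature, 30 min), washed, crosslinked with 0.1% formaldehyde, proximity-ligated using BsaI/T4 ligase for 1 h at 37 °C, PCR-amplified and read on an Illumina NextSeq500. Each hexamer's frequency of reads for a factor, divided by the matching frequency for the tag-only sample, gives the binding signal.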
# [2] = molecular target: ELF1 (Homo sapiens, UniProt P32519 1-619); details: protein: recombinant; tags: N-terminal GST; dsDNA, one strand shown
# ELF1, sequence (P32519 whole entry): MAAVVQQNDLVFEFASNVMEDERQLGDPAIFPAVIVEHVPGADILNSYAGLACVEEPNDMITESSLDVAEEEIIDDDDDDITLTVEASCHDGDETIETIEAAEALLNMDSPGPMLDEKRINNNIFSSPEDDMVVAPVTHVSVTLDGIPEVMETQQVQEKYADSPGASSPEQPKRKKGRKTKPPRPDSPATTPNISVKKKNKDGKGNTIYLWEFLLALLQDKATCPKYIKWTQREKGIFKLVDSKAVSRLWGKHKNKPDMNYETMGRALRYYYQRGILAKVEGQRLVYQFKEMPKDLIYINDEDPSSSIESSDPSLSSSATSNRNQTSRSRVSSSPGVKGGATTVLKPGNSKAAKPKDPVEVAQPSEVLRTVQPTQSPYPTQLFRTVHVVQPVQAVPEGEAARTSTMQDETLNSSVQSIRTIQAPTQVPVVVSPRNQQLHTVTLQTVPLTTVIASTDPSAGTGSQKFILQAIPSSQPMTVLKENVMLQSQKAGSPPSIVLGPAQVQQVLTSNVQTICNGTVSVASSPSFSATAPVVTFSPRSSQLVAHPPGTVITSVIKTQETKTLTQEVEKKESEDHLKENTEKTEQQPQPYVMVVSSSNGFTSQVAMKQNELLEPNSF
# Method in brief: as §1
# [3] = molecular target: T2, EHF (Homo sapiens, UniProt Q9NZC4 1-300); details: protein: recombinant; tags: N-terminal GST; dsDNA, one strand shown
# T2 sequence: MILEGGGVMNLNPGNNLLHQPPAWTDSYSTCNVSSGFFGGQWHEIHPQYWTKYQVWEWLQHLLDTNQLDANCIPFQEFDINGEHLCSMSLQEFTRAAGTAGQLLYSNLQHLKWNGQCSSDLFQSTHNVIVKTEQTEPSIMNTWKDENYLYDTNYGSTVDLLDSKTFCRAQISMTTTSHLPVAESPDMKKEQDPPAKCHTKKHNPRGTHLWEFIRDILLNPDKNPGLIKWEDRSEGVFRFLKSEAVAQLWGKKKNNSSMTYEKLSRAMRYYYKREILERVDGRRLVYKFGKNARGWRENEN
# Method in brief: as §1
# [4] = molecular target: SPIB (Homo sapiens, UniProt Q01892 1-262); details: protein: recombinant; tags: N-terminal GST; dsDNA, one strand shown
# SPIB, sequence (Q01892 whole entry): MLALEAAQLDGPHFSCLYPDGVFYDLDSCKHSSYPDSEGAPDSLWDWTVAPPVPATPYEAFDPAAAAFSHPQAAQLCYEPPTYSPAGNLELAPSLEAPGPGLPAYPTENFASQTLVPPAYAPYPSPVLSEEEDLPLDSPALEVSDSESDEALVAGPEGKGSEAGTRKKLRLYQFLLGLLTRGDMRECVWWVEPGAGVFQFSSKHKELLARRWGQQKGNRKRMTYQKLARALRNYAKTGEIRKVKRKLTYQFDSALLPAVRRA
# Method in brief: as §1
# [5] = molecular target: T3, ELK3 (Homo sapiens, UniProt P41970 1-407); details: protein: recombinant; tags: N-terminal GST; dsDNA, one strand shown
# T3 sequence: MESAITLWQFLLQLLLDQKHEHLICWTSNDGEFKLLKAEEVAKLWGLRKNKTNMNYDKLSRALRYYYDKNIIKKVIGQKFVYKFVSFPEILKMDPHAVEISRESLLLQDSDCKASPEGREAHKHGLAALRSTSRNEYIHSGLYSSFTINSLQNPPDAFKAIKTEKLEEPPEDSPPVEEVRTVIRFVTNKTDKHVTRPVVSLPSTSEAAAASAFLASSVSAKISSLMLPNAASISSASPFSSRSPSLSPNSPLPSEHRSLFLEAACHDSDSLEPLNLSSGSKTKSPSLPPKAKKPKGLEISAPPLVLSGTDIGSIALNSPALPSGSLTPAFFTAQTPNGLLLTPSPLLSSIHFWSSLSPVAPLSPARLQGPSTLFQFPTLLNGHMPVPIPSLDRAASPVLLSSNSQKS
# Method in brief: as §1
# [6] = molecular target: HSF1 (Homo sapiens, UniProt Q00613 1-529); details: protein: recombinant; tags: N-terminal GST; chain copies: 3; dsDNA, one strand shown
# HSF1, sequence (Q00613 whole entry): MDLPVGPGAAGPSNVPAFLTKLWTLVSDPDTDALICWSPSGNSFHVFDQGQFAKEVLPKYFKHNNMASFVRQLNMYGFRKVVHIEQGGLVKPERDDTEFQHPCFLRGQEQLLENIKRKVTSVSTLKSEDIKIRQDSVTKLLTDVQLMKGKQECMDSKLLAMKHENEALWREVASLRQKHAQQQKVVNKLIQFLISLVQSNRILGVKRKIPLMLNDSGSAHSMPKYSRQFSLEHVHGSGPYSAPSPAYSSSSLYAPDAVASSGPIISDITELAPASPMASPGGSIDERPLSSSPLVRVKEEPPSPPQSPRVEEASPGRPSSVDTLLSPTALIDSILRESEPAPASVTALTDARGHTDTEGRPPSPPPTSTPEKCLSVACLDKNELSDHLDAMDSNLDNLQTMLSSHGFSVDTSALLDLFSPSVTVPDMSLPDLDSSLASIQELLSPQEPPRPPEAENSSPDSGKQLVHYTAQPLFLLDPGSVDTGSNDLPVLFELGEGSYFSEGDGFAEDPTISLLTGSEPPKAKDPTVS
# Method in brief: as §1
# [7] = molecular target: T4, SPIC (Homo sapiens, UniProt Q8N5J4 1-248); details: protein: recombinant; tags: N-terminal GST; dsDNA, one strand shown
# T4 sequence: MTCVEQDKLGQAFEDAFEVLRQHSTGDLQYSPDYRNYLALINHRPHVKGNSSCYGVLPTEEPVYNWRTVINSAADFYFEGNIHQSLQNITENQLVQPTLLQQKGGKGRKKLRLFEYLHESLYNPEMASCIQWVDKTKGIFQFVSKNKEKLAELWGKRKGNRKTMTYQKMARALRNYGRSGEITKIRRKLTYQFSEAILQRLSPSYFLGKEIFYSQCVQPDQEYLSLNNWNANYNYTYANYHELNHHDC
# Method in brief: as §1
# [8] = molecular target: ELF4 (Homo sapiens, UniProt Q99607 1-663); details: protein: recombinant; tags: N-terminal GST; dsDNA, one strand shown
# ELF4, sequence (Q99607 whole entry): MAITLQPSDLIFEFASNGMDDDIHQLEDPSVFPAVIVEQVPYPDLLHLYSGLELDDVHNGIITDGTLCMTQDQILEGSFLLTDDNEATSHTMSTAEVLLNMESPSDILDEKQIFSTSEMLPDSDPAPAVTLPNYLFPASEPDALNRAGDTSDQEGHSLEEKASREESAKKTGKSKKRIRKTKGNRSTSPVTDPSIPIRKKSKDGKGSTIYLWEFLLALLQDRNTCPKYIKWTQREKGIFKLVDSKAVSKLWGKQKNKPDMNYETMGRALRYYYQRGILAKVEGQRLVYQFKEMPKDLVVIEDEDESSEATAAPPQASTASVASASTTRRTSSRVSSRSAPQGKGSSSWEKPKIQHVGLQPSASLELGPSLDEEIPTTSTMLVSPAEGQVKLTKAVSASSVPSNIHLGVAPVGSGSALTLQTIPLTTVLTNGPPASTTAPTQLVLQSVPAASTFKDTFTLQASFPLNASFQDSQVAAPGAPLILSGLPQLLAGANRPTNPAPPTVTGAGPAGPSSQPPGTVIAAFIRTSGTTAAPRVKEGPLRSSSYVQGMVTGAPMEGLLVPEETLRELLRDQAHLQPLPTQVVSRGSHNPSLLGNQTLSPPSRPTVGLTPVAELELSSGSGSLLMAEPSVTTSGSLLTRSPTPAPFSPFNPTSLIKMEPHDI
# Method in brief: as §1
# [9] = molecular target: T5, ETV2 (Homo sapiens, UniProt O00321 1-342); details: protein: recombinant; tags: N-terminal GST; dsDNA, one strand shown
# T5 sequence: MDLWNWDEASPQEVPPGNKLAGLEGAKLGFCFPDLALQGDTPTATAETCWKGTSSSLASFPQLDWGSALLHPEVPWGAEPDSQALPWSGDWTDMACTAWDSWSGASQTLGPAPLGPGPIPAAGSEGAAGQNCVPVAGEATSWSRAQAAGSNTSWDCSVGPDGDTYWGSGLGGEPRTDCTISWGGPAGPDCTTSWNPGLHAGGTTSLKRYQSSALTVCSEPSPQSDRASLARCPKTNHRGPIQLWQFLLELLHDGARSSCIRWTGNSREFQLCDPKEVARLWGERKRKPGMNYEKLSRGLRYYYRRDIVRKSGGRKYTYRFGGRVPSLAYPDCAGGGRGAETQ
# Method in brief: as §1
# [10] = molecular target: CRX (Homo sapiens, UniProt O43186 1-299); details: protein: recombinant; tags: N-terminal GST; dsDNA, one strand shown
# CRX, sequence (O43186 whole entry): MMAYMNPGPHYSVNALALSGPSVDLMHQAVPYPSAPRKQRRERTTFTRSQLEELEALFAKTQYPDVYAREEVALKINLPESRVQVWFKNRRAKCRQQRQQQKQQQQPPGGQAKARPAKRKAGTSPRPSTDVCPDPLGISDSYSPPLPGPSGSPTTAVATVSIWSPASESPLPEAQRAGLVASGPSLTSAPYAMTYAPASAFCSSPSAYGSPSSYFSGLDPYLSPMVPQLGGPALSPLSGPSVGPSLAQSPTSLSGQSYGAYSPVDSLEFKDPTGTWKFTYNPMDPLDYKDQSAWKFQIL
# Method in brief: as §1
# [11] = molecular target: ETV1 (Homo sapiens, UniProt P50549 1-477); details: protein: recombinant; tags: N-terminal GST; dsDNA, one strand shown
# ETV1, sequence (P50549 whole entry): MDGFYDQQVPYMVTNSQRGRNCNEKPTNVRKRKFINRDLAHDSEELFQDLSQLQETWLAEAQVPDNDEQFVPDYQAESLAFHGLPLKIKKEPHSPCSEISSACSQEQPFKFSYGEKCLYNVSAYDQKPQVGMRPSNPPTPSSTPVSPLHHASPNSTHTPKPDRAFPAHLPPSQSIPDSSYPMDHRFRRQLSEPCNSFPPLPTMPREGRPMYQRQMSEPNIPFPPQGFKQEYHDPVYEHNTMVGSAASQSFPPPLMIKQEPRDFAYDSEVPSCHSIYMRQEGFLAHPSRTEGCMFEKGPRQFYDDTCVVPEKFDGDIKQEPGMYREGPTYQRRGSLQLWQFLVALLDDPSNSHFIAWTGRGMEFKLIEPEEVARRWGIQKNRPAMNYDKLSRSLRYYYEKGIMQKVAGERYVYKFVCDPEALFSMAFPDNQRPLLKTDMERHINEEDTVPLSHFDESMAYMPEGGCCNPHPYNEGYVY
# Method in brief: as §1
# [12] = molecular target: T6, ERF (Homo sapiens, UniProt P50548 1-548); details: protein: recombinant; tags: N-terminal GST; dsDNA, one strand shown
# T6 sequence: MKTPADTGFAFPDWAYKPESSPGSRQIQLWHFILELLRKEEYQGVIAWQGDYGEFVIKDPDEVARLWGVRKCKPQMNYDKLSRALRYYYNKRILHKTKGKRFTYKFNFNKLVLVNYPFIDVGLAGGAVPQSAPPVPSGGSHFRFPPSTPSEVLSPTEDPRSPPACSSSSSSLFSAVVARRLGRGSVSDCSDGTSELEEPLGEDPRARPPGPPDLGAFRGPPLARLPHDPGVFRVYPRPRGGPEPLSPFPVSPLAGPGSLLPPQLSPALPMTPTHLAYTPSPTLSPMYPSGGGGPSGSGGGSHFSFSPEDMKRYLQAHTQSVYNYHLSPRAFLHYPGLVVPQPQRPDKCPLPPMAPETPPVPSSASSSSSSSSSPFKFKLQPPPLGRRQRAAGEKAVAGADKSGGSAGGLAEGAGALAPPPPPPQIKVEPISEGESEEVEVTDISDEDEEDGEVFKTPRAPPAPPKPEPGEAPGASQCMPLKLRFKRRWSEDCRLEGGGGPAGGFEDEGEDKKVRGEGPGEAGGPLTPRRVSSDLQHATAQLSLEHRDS
# Method in brief: as §1
sequence,measurement,setting,value
TTAGCC,binding signal,[1],"1.01 fold enrichment (6-mer frequency, TF over GST control)"
same,binding signal,[2],"1.06 fold enrichment (6-mer frequency, TF over GST control)"
same,binding signal,[3],"1.03 fold enrichment (6-mer frequency, TF over GST control)"
same,binding signal,[4],"1 fold enrichment (6-mer frequency, TF over GST control)"
same,binding signal,[5],"1.02 fold enrichment (6-mer frequency, TF over GST control)"
same,binding signal,[6],"1.45 fold enrichment (6-mer frequency, TF over GST control)"
same,binding signal,[7],"1.04 fold enrichment (6-mer frequency, TF over GST control)"
same,binding signal,[8],"1.01 fold enrichment (6-mer frequency, TF over GST control)"
same,binding signal,[9],"1.06 fold enrichment (6-mer frequency, TF over GST control)"
same,binding signal,[10],"2.22 fold enrichment (6-mer frequency, TF over GST control)"
same,binding signal,[11],"1.02 fold enrichment (6-mer frequency, TF over GST control)"
same,binding signal,[12],"1.07 fold enrichment (6-mer frequency, TF over GST control)"

# Source: PMC7862700, “An all-to-all approach to the identification of sequence-specific readers for epigenetic DNA modifications on cytosine”
